Source: PubChem
Shown are actives, neighbours in structure and some others; about 0.9% of the full set was active somewhere.
SSB-PriA inh – inhibitors of Klebsiella pneumoniae PriA binding to SSB C-terminal tail | AlphaScreen SSBct-PriA binding, biotinylated peptide | inhibition, % at 33 µM | 430,000 compounds, 0.6% hits | AID 1272365; in the data active = inhibition mostly above about 37%, no sharp cut-off; inactive = mostly below about 20%;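 also: plate controls were negative control peptide for no effect and reference peptide for full effect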
3CLpro inhibitor – SARS-CoV 3CLpro protease inhibition; recombinant SARS-CoV 3CLpro, quenched FRET peptide cleavage; inhibition, % at 6 µM; P0C6X7; 290,000 compounds, 0.14% hits; in the data active = inhibition above about 12%
MazF activator – MazEF (E. coli) toxin RNase activation | FAM/BHQ RNA-DNA oligo cleavage fluorescence, 5 h | activation, % at 20 µM | P0AE70 | 350,000 compounds, 0.32% hits; in the data active = activation above about 50%
Target sequence (P0AE70 whole entry, looked up): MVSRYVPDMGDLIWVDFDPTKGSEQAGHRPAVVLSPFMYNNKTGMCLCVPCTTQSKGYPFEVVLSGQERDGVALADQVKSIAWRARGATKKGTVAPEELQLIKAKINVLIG
Yp Topo-I inh – blocks Yersinia pestis topoisomerase I activity. Y. pestis Topo-I cleavage product accumulation, plate reader. activity, % at 10 µM. 360,000 compounds, 0.064% hits. AID 504884; in the data active = activity above about 50%, passing the limit was not always enough
Starred values were filed as active, the others as inactive; . = not tested or not shown; + = active, no number.

SMILES | SSB-PriA inh | 3CLpro inhibitor | MazF activator | Yp Topo-I inh
O=C(O)c1ccccc1NSc1ccccc1[N+](=O)[O-] | -6 | 4 | 1 | -8
COc1cnc(-c2ccccn2)nc1Oc1ccccc1 | 64* | 5 | 7 | 1
CN1CCN(c2ccc([N+](=O)[O-])c3cccnc23)CC1 | 26 | -3 | -18 | -3
Cc1nc(C)c(-c2nnc(NC(=O)C3CCN(S(=O)(=O)c4ccc(Cl)s4)CC3)o2)s1 | -12 | . | . | .
CC(C)NC(=O)C(=O)Nc1ccc(F)cc1 | -6 | . | . | .
CC(=NNC(=S)Nc1ccc(C)cc1)c1cc2ccccc2o1 | 38* | . | . | .
O=C(NCCC(c1ccccc1)c1ccccc1)C(=O)Nc1ccc(C(F)(F)F)cc1 | -10 | . | . | .
Cc1ccc(C2C3CN(C(C)C)CC=C3C(C#N)=C(N)C2(C#N)C#N)cc1 (configuration not stated) | -3 | . | 156* | -2
O=C1NCCN1C(=O)NCC1(c2cccs2)CCCC1 | -14 | . | . | .
COc1ccccc1NC(=O)c1ccc(NC(=O)Cc2n[nH]c(=O)c3ccccc23)cc1 | -2 | -5 | 72* | 2
Cc1nnc(NC(=O)c2sc3nc(-c4cccs4)cc(C(F)(F)F)c3c2N)s1 | -2 | -11 | -27 | 7
CCCn1nc(C(=O)Nc2nc(-c3ccccn3)cs2)c2ccccc2c1=O | -9 | . | 10 | 20
COCCOc1cc(NC(=O)c2sccc2Oc2ccc([N+](=O)[O-])cc2F)c(Cl)cc1Cl | 26 | 5 | -4 | 4
O=C(Nc1ccccc1F)c1ccc(N2C(=O)c3ccccc3C2=O)cc1 | -2 | . | . | .
O=C(/C=C/c1ccccc1)NC(=S)NNC(=O)c1cnccn1 | 83* | -3 | 14 | 0
CC1=Nc2ccccc2/C1=C\c1nc(-c2ccc(F)cc2)oc1O | -5 | 6 | + | 4
O=[N+]([O-])c1cc2c(cc1C=Nn1c(-c3ccccc3)n[nH]c1=S)OCO2 | -5 | . | . | .
CC(C)Oc1ccc(C=NNC(=O)c2nnn(-c3nonc3N)c2CN(C)c2ccccc2)cc1 | -5 | . | . | .
O=C1NC(=O)/C(=C/c2ccc(-c3cccc([N+](=O)[O-])c3)o2)S1 | 4 | 8 | 9 | -5
Cc1c(C(=O)Nc2ccc3c(c2)OCO3)sc2nc(-c3ccccc3)cn12 | 6 | 1 | 66* | 2
COc1cc(Nc2ccc(NS(=O)(=O)c3ccc4cccc5c4c3CC5)cc2)nc(C)n1 | 14 | . | . | .
O=[N+]([O-])c1ccc(NN=Cc2ccc3c(c2)OCO3)nc1 | 2 | . | 106* | -5
COCc1nc2ccccc2n1CC(=O)NCC(C)C | -25 | . | . | .
N#C/C(N=Nc1ccccc1O)=N\Nc1ccccc1O | + | . | 4 | -40
O=C(O)c1ccccc1NS(=O)(=O)c1ccc(NN=Cc2ccc(O)c(O)c2)c([N+](=O)[O-])c1 | 44* | . | . | .
SMILES | SSB-PriA inh | 3CLpro inhibitor | MazF activator | Yp Topo-I inh
CCCN1CCCc2cc(CCNC(=O)COc3ccc(F)cc3)ccc21 | 78* | . | . | .
O=C1c2ccccc2C2=Nc3ccccc3SC(c3cccc(F)c3)C12 (configuration not stated) | 27 | 3 | 12 | -22
O=C(Cn1cccc(S(=O)(=O)N2CCOCC2)c1=O)NCc1ccccc1Cl | -25 | . | . | .
Cc1cc(C(=O)Nc2nc(-c3ccccn3)cs2)no1 | 75* | . | . | .
C=C(C)C1CC=C(C)C(=NNc2ccccc2[N+](=O)[O-])C1 (configuration not stated) | 41* | . | . | .
COc1ccccc1OCC(=O)NCCc1ccc2c(c1)CCCN2C | 45* | . | . | .
CC(=O)Oc1cc2cccc(OC(C)=O)c(=O)c2c(OC(C)=O)c1OC(C)=O | 5 | -2 | 214* | -6
N=c1c2c(ncn1CCCO)Oc1cc(O)ccc1C2c1ccccc1 (configuration not stated) | 6 | 2 | 64* | -13
Cc1cc(NC(=O)c2ccc(-c3ccccc3)cc2)n(C)n1 | -15 | . | . | .
O=[N+]([O-])c1cc2c(cc1C=Nn1c(-c3ccccn3)n[nH]c1=S)OCO2 | 99* | . | . | .
S=c1[nH]nc(-c2ccccn2)n1N=Cc1cccs1 | 58* | . | . | .
CC(C)Sc1ccc(CC(=O)NCCn2ccc(C(F)(F)F)n2)cc1 | -2 | . | . | .
COc1ccc(C=Nc2cccnc2N)cc1 | -16 | 3 | 15 | 3
c1ccc(-c2cnc(-c3ccccn3)nn2)cc1 | 69* | . | 2 | 4
O=C1CC(c2ccccc2F)C2=C(COC2=O)N1 (configuration not stated) | 7 | 4 | 8 | -3
CCCN1CCCc2cc(CCNC(=O)c3ccc(OC)cc3)ccc21 | 74* | . | . | .
COc1cc(/C=C2\SC(=N)NC2=O)cc(Cl)c1O | -6 | . | . | .
CCOc1ccc(CC(=O)Nc2nc(-c3ccccn3)cs2)cc1 | 58* | . | . | .
COc1ccc(Cl)cc1NC(=O)C(=O)NCCc1ccc2c(c1)CCCN2C | 25 | . | . | .
CC(C)(Oc1ccc(Cl)cc1)C(=O)NCCNc1ccc(Nc2ccccn2)nn1 | 31* | . | . | .
COc1ccc(Nc2oc(COc3ccc(OC)cc3)nc2C#N)cc1 | 32 | 2 | 0 | -6
N#Cc1c(N)nc(N2CCCC2)c(C#N)c1-c1ccc(Cl)cc1 | -36 | 0 | 66* | 0
CCC(C)(C)NC(=O)C(c1ccc(O)cc1)N(CCOC)C(=O)CCC(=O)Nc1nccs1 (configuration not stated) | -10 | 1 | 235* | -3
CC(C)C[C@H](NC(=O)c1[nH]cnc1C(=O)N[C@@H](Cc1ccccc1)C(=O)OC(C)(C)C)C(=O)OCc1ccccc1 | -25 | 3 | -9 | 10
Cc1cc(C)n(CC(=O)NCCc2ccccc2)c(=O)c1C#N | -15 | . | . | .
SMILES | SSB-PriA inh | 3CLpro inhibitor | MazF activator | Yp Topo-I inh
CCOC(=O)c1sc(-c2ccccc2)cc1NC(=S)NC(=O)c1ccccc1 | 4 | . | . | .
O=C(NCCNS(=O)(=O)c1ccc(F)cc1)c1ccc(NC(=O)C2CC2)cc1 | 3 | . | . | .
COc1cccc(C(=O)N2CCN(c3ccc(Nc4ccccn4)nn3)CC2)c1OC | 37 | . | . | .
O=C1CSC(=S)N1N=Cc1ccccc1O | 30 | . | 2 | -11
O=C(CSc1ccc(NC(=O)C2CC2)nn1)Nc1ccc(F)cc1 | 6 | . | . | .
CCc1c(C)nc(SCC(=O)Nc2cccc(Br)c2)[nH]c1=O | -4 | -1 | 1 | 0
O=C(CSc1nnc(-c2ccccn2)n1Cc1ccco1)c1ccc(Cl)cc1 | 90* | 5 | -4 | -8
CCOC(=O)c1ccc(NC(=O)C2(c3ccc(OC)cc3)CCOCC2)cc1 | -12 | -6 | 60* | 10
N#Cc1c(N)sc(=S)c2c1CCCC2 | 65* | -4 | -4 | -11
